The values below come from PubChem BioAssay (NCATS).

The target of assay [1] is Lysosomal acid glucosylceramidase (Homo sapiens) (UniProt P04062). As to the kind of experiment: Glucocerebrosidase-p2 (AID 348; in the data active = potency below about 10 µM; note: potency is the fitted concentration of half-maximal effect). Particulars: purified GBA, blue fluorogenic substrate, 40 min. In a few lines:
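Compounds titrated from 0.6 nM upwards against 0.2 nM enzyme in pH 5.9 citric acid/KH2PO4, taurocholate, tween-20; blue fluorogenic substrate 80 uM, 40 min room temperature, stopped and read Ex 365/Em 440 for AC50.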

Assay [2] addresses Cytochrome P450 1A2 (Homo sapiens) (UniProt P05177). Description: p450-cyp1a2 (AID 410; calls by dose curve; note: potency is the fitted concentration of half-maximal effect;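 for activity change, negative = inhibition: -100% = full effect of reference inhibitor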). To be noted: recombinant CYP1A2, luciferin-ME demethylation, luminescence; series mostly up to 11.4 µM. The essentials: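 Human CYP1A2 (20nM) demethylated Luciferin-ME at its Km (100uM) in 100mM KPO4. After 10 min compound preincubation, NADPH regeneration ran the reaction 60 min at room temperature. Luciferin was read by luminescence, normalized to 57 uM furafylline.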

Assay [3] can be described thus: NFAT Signaling Pathway (AID 444).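 Note: carbachol stimulus at about its EC50 of 1 µM final; % is set by controls: 0 for no effect and ±100 for the full control effect.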 Particulars: Jurkat NFAT-bla M1, carbachol, beta-lactamase ratio, 5 h; at 7.69 µM (top of the series) unless noted. In a few lines: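 Read-out: CCF4 FRET ratio (460 nm/530 nm) after 1 h RT dye loading, used for %activity and AC50 from titration series. Cells: Jurkat NFAT-β-lactamase/M1 line, treated with compound plus 1 uM carbachol for 5 h, 37 °C.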

The nature of assay [4]: Stat Signaling Pathway (AID 446).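 Note: ME-180 cervical cancer cells given 40 pM IL-6 alongside compound; SIE-controlled beta-lactamase reporter measured as 460/530 nm FRET emission ratio; % is set by controls: 0 for no effect and ±100 for the full control effect.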 To be noted: ME-180 SIE beta-lactamase reporter, IL-6 stimulated, 5 h; at 7.69 µM (top of the series) unless noted. The essentials: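 ME-180 SIE-bla cells; overnight plating; cpd + IL-6 40 pM, 5 h, 37 C; LiveBLAzer 2.5 h RT; 460/530 nm emission ratio. Normalized to 300 pM IL-6 and 125 nM JAK inhibitor controls.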
Assay [5] concerns the target Glucocorticoid receptor (Homo sapiens) (UniProt P04150). Description: GR-GFP Redistribution (AID 450;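 active = compounds whose dose series gives a full or clear partial fitted curve of increased nuclear translocation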; note: potency is the fitted concentration of half-maximal effect). Particulars: U2OS GR-GFP nuclear translocation, laser cytometry, 2 h.
The target is the same in assay [6]. Description: GR-EFC Redistribution (AID 451; calls by dose curve; note: potency is the fitted concentration of half-maximal effect). To be noted: CHO-K1 GR-EFC translocation, beta-gal luminescence, 2 h. The essentials: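 Translocation of GR-ED fusion to nuclear EA restores b-gal, read by luminescence after 1 h room-temperature detection. Engineered CHO-K1 biosensor cells, 1,000/well, exposed 2 h at 37 C to titrations up to 46 uM final.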
Assay [7] addresses Mitogen-activated protein kinase 10 (Mus musculus) (UniProt Q61831). As to the kind of experiment: JNK3 AlphaScreen Assay (AID 530).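 Note: kinase came from lysate of stimulated human HepG2 cells; signal reports phosphorylation of biotinylated GST-cJun 1-79 at Ser73 with 10 µM ATP; % is set by controls: 0 for no effect and ±100 for the full control effect.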 Particulars: JNK3 lysate, c-Jun phosphorylation; series mostly up to 11.4 µM. In a few lines: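 Room-temperature AlphaScreen kinase assay; pre-activated HepG2 lysate as JNK3 source, biotin-GST-cJun(1-79) substrate, 10 uM ATP, compound 15 min preincubation.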

The target in assay [8] is 3',5'-cyclic-AMP phosphodiesterase 4B (Homo sapiens) (UniProt Q07343). As to the kind of experiment: qHTS Assay for Inhibitors of PDE-IV (AID 607; active = well fitted activation curve with a large enough effect in the main read-out, with a control signal flat, not every such curve was filed as active; note: % of control where 0% means no effect). Particulars: HEK293 ACTOne CNG channel cells, membrane potential fluorescence; series mostly up to 22.9 µM. The essentials:
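ACTOne HEK293 cells carry a modified cAMP-gated CNG channel and express endogenous PDE4; plated 1000 cells/well, compounds up to 22.9 uM final. Membrane-potential dye fluorescence (ex 535/em 590) was read; parental cells received 10 uM forskolin + 100 uM RO 20-1724.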

Assay [9] addresses Cytochrome P450 2C9 (Homo sapiens) (UniProt P11712). Description: qHTS Assay for Inhibitors and Substrates of Cytochrome P450 2C9 (AID 883; active = well fitted curve in the direction sought with a large enough effect; an effect the other way counts as inactive or inconclusive; note: potency is the fitted concentration of half-maximal effect; nearly all actives have a fitted effect of over 60% in size). To be noted: recombinant CYP2C9, luciferin-H luminescence, 60 min; series mostly up to 11.4 µM. The essentials: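 Inhibition of CYP2C9 is scored as loss of luminescence, with 57uM sulphaphenazole defining 100% inhibition. Substrate Luciferin-H is used at 100uM, equal to its KM; enzyme at 10nM in 25mM KPO4, 60 min at 37C with NADPH regeneration.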

The target in assay [10] is Cytochrome P450 3A4 (Homo sapiens) (UniProt P08684). Description: qHTS Assay for Activators of Cytochrome P450 3A4 (AID 885; active = well fitted curve in the direction sought with a large enough effect; an effect the other way counts as inactive or inconclusive; note: nearly all actives have a fitted effect of over 65% in size). Particulars: recombinant CYP3A4, Luciferin-PPXE luminescence, 60 min; series mostly up to 11.4 µM. In a few lines: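 20nM CYP3A4 + 25uM Luciferin-PPXE (=KM), 200mM KPO4; cpd 10 min RT; NADPH regen, 60 min RT; stop w/ detection buffer, 20 min; luminescence. Normalized to 57 uM ketoconazole.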

Assay [11] addresses Cytochrome P450 2C19 (Homo sapiens) (UniProt P33261). Description: qHTS Assay for Inhibitors and Substrates of Cytochrome P450 2C19 (AID 899; active = well fitted curve in the direction sought with a large enough effect; an effect the other way counts as inactive or inconclusive; note: potency is the fitted concentration of half-maximal effect; nearly all actives have a fitted effect of over 60% in size). Particulars: recombinant CYP2C19, luciferin-H EGE luminescence; series mostly up to 11.4 µM. The essentials:
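5nM enzyme + 10uM Luciferin-H EGE (=KM), 50mM KPO4; cpd pin-transferred, 10 min 37C; NADPH regen, 60 min 37C; stopped w/ luciferin detection reagent, 20 min; luminescence. Normalized to 57uM ketoconazole (AC100).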

A number with no mark means an inactive call. Results filed as inconclusive are left out. Active and inactive are the calls of the source. Unless noted, calls come from the whole dose curve; as a rule, active = well fitted curve in either direction with a large enough effect (not every such curve was filed as active); inconclusive = small, poorly fitted or top-dose-only effect, or another doubt; inactive = flat fitted curve, though single readings scatter.

Glucocorticoid receptor (Homo sapiens), sequence (P04150 whole entry, looked up, the tested form may be a part): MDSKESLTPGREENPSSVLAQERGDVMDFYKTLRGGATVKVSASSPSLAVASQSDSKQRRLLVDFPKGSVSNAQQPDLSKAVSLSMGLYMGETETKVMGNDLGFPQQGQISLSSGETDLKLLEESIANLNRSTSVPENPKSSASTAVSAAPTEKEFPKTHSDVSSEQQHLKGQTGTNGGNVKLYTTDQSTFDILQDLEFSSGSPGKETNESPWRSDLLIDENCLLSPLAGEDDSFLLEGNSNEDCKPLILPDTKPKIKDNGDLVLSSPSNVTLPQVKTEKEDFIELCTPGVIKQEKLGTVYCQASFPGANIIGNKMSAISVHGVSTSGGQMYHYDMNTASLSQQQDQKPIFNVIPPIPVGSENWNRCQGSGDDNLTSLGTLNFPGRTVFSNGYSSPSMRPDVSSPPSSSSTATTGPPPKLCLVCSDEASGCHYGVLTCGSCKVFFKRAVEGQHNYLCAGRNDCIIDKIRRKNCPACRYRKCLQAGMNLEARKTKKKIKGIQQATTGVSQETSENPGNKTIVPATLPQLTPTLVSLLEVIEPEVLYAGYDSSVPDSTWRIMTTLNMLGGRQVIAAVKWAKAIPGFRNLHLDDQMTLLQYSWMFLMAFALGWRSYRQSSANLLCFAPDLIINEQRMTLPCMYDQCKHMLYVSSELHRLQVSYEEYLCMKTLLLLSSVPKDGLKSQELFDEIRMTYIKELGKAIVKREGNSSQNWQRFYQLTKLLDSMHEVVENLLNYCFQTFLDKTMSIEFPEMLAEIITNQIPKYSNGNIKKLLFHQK
Lysosomal acid glucosylceramidase (Homo sapiens), sequence (P04062 whole entry, looked up): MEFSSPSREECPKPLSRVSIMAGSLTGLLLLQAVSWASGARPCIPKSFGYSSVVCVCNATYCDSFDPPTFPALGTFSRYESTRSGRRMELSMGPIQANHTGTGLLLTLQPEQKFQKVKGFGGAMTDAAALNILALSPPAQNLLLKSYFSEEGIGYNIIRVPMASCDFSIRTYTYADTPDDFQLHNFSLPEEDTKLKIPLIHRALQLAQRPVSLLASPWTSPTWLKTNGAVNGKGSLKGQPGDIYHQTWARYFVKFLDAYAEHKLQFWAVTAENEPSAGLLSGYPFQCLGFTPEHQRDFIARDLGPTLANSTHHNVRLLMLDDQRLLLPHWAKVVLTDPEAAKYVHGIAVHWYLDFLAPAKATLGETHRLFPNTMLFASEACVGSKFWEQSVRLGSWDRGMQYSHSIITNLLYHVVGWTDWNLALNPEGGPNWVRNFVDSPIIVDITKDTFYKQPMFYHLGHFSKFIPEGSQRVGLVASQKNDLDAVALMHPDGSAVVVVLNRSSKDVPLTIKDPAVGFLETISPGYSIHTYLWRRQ
Cytochrome P450 1A2 (Homo sapiens), sequence (P05177 whole entry, looked up): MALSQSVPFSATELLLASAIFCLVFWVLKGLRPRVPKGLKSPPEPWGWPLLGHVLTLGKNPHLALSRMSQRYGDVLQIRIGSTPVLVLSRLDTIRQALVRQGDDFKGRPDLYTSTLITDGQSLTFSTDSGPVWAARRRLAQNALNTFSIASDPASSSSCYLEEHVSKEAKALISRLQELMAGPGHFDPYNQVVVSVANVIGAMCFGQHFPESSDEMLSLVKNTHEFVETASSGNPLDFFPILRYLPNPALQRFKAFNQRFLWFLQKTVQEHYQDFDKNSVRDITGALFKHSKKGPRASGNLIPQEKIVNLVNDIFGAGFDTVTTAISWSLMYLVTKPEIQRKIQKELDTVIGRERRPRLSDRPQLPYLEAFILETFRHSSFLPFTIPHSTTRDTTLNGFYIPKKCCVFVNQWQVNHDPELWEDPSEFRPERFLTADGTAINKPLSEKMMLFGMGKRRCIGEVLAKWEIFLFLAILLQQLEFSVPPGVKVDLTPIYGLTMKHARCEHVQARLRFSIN
3',5'-cyclic-AMP phosphodiesterase 4B (Homo sapiens), sequence (Q07343 whole entry, looked up): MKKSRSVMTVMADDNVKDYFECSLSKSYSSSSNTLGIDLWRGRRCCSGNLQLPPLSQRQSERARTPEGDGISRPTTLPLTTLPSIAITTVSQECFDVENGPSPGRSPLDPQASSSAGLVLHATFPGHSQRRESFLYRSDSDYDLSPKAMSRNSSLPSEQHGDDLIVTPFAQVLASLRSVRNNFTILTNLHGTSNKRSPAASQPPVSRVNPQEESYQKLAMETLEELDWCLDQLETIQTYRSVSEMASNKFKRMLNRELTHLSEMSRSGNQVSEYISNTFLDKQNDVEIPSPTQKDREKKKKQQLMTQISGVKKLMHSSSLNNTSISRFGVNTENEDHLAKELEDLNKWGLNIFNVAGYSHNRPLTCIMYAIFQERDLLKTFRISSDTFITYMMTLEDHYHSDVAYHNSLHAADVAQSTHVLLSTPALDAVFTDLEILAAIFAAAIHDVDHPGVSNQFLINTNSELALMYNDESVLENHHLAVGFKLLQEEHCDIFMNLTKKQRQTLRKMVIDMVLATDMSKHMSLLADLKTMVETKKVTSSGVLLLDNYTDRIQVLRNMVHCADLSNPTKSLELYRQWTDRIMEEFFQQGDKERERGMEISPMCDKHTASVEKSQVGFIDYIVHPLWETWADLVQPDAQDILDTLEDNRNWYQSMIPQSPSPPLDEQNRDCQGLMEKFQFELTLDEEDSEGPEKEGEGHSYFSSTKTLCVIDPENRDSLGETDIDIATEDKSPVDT
Cytochrome P450 2C19 (Homo sapiens), sequence (P33261 whole entry, looked up): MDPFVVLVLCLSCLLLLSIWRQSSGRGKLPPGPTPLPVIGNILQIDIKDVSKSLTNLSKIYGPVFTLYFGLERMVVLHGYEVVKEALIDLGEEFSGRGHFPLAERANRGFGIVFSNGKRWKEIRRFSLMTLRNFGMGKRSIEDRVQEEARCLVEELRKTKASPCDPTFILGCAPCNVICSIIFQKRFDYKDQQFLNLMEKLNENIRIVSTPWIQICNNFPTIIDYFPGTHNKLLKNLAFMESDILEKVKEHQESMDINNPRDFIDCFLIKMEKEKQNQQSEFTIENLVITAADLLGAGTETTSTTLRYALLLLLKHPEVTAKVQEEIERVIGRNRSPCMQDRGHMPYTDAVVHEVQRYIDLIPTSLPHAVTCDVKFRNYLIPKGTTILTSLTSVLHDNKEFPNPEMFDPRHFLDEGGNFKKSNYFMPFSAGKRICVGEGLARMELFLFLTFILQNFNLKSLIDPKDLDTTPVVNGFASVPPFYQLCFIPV
Cytochrome P450 3A4 (Homo sapiens), sequence (P08684 whole entry, looked up): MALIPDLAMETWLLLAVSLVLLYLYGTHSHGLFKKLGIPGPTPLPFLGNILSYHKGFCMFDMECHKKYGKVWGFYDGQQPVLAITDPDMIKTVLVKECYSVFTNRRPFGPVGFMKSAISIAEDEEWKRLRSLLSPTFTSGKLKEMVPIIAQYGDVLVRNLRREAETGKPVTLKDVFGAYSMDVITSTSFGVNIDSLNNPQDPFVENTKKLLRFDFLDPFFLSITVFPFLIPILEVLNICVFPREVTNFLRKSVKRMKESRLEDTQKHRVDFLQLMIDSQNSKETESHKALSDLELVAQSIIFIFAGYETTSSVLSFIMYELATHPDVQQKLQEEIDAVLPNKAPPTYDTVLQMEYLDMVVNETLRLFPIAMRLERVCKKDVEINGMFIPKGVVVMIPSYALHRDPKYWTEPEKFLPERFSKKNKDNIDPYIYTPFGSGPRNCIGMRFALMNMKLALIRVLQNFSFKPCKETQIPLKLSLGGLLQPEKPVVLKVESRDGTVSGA
Cytochrome P450 2C9 (Homo sapiens), sequence (P11712 whole entry, looked up): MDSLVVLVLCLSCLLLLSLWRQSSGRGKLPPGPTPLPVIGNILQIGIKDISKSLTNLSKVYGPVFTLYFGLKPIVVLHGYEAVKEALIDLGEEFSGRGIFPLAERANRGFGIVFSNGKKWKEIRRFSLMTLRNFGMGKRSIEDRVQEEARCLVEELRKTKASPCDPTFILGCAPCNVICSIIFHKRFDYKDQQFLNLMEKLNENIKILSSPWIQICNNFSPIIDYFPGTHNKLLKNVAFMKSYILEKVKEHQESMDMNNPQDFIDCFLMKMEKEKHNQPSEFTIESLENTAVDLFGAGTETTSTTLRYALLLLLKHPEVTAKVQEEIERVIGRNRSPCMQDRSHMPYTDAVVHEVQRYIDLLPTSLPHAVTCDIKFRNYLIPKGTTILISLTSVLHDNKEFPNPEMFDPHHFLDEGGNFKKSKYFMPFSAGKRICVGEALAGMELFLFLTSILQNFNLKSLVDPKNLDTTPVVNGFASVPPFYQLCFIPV

Consider `O=C(O)[C@@H]1[C@@H](C(=O)NCc2ccccn2)[C@@H]2C=C[C@@H]1O2`, for which the Potency in assay [1] is over 11.4 µM; in assay [5], over 46 µM; in [6] it was over 9.22 µM. The results for the activity change, negative = inhibition in assay [2] and in assay [3] were -0.1% [at 2.29 µM] and -3.89%, respectively. Besides, the activity, negative = inhibition in assay [4] is -3.58%. Further, the Potency result in assay [7] and in assay [8] was “inactive” in each case.
As to `Cn1c(=S)c2[nH]c(SCCCc3ccccc3)nc2n(C)c1=O`, the Potency was over 11.4 µM in [1], 3.16 µM (active) in assay [2], over 46 µM in assay [5] and over 9.22 µM in [6]. In addition, in assay [3], the activity change, negative = inhibition is 3.04%. Also, the activity, negative = inhibition in [4] is -23.2%. The Potency result in [7] and in assay [8] was “inactive” throughout.
Take `c1ccc2cc(NCNc3ccc4ccccc4c3)ccc2c1`: the Potency in [1] is over 11.4 µM; in assay [2] it was 0.631 µM (active); in assay [5], over 46 µM; in [6], over 9.22 µM; in [9], 3.98 µM (active); in [11], 2.51 µM (active). The activity change, negative = inhibition in assay [3] was -15.6%. Further, in assay [4], the activity, negative = inhibition is -2.06%. Besides, the Potency entry in assay [7], in assay [8] and in assay [10] was “inactive” each time.
In the case of `CN(C)Cc1cc(O)c(O)c(CN(C)C)c1`, the Potency in [1] is over 11.4 µM; in [5], over 46 µM; in assay [6], over 9.22 µM. Also, the Potency entry in [2], in assay [7] and in assay [8] was “inactive” in each case. The activity change, negative = inhibition in assay [3] is 3.49%. Further, the activity, negative = inhibition in assay [4] is 2.92%.
In the case of `OC[C@@H]1O[C@@H](N2CCN([C@@H]3O[C@@H](CO)[C@@H](O)[C@H](O)[C@H]3O)CC2)[C@@H](O)[C@H](O)[C@H]1O`, the Potency was over 11.4 µM in [1], over 46 µM in [5] and over 9.22 µM in [6]. Moreover, the activity change, negative = inhibition is -9.7% [at 2.29 µM] in [2] and -2.18% in assay [3]. Also, the activity, negative = inhibition in assay [4] was -5.46%. For the same molecule, the Potency entry in assay [7] and in [8] was “inactive” each time.
In the case of `Cc1ccc(S(=O)(=O)O[C@@H]2[C@H]([C@@H]3COC(C)(C)O3)O[C@H]3OC(C)(C)O[C@@H]32)cc1`, the Potency was over 11.4 µM in assay [1], over 46 µM in assay [5] and over 9.22 µM in [6]. For the same molecule, the Potency entry in [2], in assay [7] and in assay [8] was “inactive” in each case. In assay [3], the activity change, negative = inhibition was 3.01%. Besides, the activity, negative = inhibition in assay [4] is 7.9%.
On to `O=C(O)c1nn(-c2ccc(Cl)cc2)c2c1C(=O)c1ccccc1C2=O`, for which the Potency is over 11.4 µM in assay [1], 0.251 µM (active) in assay [2], over 46 µM in assay [5] and over 9.22 µM in assay [6]. The activity change, negative = inhibition in assay [3] was -17.6%. Further, in assay [4], the activity, negative = inhibition is 2.2%. Besides, the Potency entry in assay [7] and in assay [8] was “inactive” each time.
